We go through 13 molecules from PubChem BioAssay (Tox21).

Results filed as inconclusive are left out. Where a call stands in place of a potency, no number is given. Activity calls are given as the source filed them. Calls follow the shape of the full dose curve.
Potency is read from the fitted curve at half-maximal effect.

This assay can be described thus: qHTS assay for small molecule agonists of the p53 signaling pathway - cell viability (AID 651633). Also: nearly all actives have a fitted effect of over 30% in size. Conditions: p53RE-bla HCT-116 viability, ATP luminescence, 16 h; series mostly up to 83.3 µM. The method, boiled down: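 p53RE-bla cells, seeded at 4,000 per well and rested 5 h at 37 C/5% CO2, received compounds in DMSO for 16 h at 37 C. CellTiter-Glo was then added, and luminescence was read after 30 min at room temperature to gauge cytotoxicity.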
For `O=C(O)CCC(=O)OC[C@@H](NC(=O)C(Cl)Cl)[C@H](O)c1ccc([N+](=O)[O-])cc1`, the Potency result was “inactive”.
For `CC(=O)OCCC(C)CC(C)(C)C` (stereo not drawn) the value was “inactive”; for `O=C1NC(=O)c2cccc3cccc1c23`, “inactive”; for `CCN(CC)c1ccc(C(=C2C=CC(=[N+](CC)CC)C=C2)c2ccc(S(=O)(=O)O)cc2S(=O)(=O)[O-])cc1`, 27.3 µM (active).
For `CCCCC[C@H](O)/C=C/[C@H]1[C@H](O)CC(=O)[C@@H]1C/C=C\CCCC(=O)O` the value was “inactive”.
In the case of `CC[C@@H](CO)NCCN[C@@H](CC)CO`, the Potency entry was “inactive”.
Turning to `O=[N+]([O-])C1(Br)COCOC1`, the Potency entry was “inactive”.
In the case of `CCCCOC(=O)CCCCC(=O)OCCCC` it was “inactive”; in that of `N[C@@H](Cc1cc(I)c(O)c(I)c1)C(=O)O`, “inactive”; in that of `O=C(O)c1cccc(C[C@@H]2COc3ccc(OCc4nc5cc(F)ccc5s4)cc3[C@@H]2O)c1`, “inactive”.
`CCOC(=O)C(C)O` (stereo not drawn): the Potency result was “inactive”.
In the case of `CCC(CO)(CO)CO` it was “inactive”; in that of `CCOC(=O)c1ccc(NC(=O)CN2CCCCC2)cc1`, “inactive”.
